Compound activity (PubChem)
Compounds with a hit are over-represented: about 8% of the library has one in this group of screens.
Marburg entry inh: qHTS for inhibitors of binding or entry into cells for Marburg Virus | Marburg virus pseudotyped entry inhibition, cell reporter | Potency, µM (top dose mostly 37.8 µM), without a hit: top-dose activity change, negative = inhibition, hits mostly inhibitors | 300,000 compounds, 1.8% hits; calls by dose curve; tested in HEK293 cells; further: potency means the concentration at half of the fitted maximal effect; on the % scale 0 is the no-effect control and ±100 the full control effect
HCMV inh: qHTS Assay for inhibitors of the human cytomegalovirus (HCMV) | HFF cells, HCMV-luciferase reporter, 72 h; active compounds read low | activity change, negative = inhibition, % at 57.5 µM | 410,000 compounds, 4.5% hits | AID 1259415, 2018; in the data active means activity change below about -60%; inconclusive means no clear call, values can overlap the other calls; inactive means above about -39%; further: on the % scale 0 is the no-effect control and ±100 the full control effect
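Compounds were evaluated in HFFs infected with an HCMV luciferase reporter virus (MOI 1 PFU/cell). Luciferase in lysates collected 72 h post infection served as the replication measure.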
FMDV inh: High Throughput Screening for Foot and Mouth Disease Virus Antivirals | FMDV antiviral cell-based qHTS | 410,000 compounds, 1.2% hits | Potency, µM (series often up to 57.9 µM), for the others: top-dose activity change, negative = inhibition, usual class: inhibitors; calls by dose curve; tested in HEK293T cells; further: read-out not given here; potency means the concentration at half of the fitted maximal effect; on the % scale 0 is the no-effect control and ±100 the full control effect; nearly all actives have a fitted effect of over 45% in size
SARS PLpro yeast: qHTS of Yeast-based Assay for SARS-CoV PLP. Potency, µM (highest dose often 32.9 µM), without a hit: at the top dose activity, positive = growth rescue, usual class: activators. S. cerevisiae expressing SARS-CoV PLpro, growth rescue. 330,000 compounds, 0.19% hits. AID 485353, 2010; calls by dose curve; further: potency means the concentration at half of the fitted maximal effect; 0% is about no effect; nearly all actives have a fitted effect of over 55% in size
HCV inhibitor: qHTS Assay for Inhibitors of Hepatitis C Virus (HCV). Huh7.5.1 HCVcc-Cre infection, luciferase reporter, 44 h. Potency, µM (series often up to 41.8 µM), for the others: top-dose activity change, negative = inhibition, most hits filed as inhibitors. 340,000 compounds, 3.4% hits; active means well fitted inhibition curve with a large enough effect; inconclusive means small, poorly fitted or top-dose-only effect, or another doubt; inactive means no such curve, though single readings can be large or run the other way; further: potency means the concentration at half of the fitted maximal effect; on the % scale 0 is the no-effect control and ±100 the full control effect
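A cell-based infection assay in which seeded cells (1,000 per well) receive test compound after 4 h, are inoculated with HCVcc-Cre at approximately 0.5 moi, and are incubated 44 h before luminescence detection.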
Lassa entry inh: qHTS for Inhibitors of binding or entry into cells for Lassa Virus | AID 540256, 2011 | Potency, µM (top dose mostly 37.9 µM), for the others: at the top dose activity change, negative = inhibition, hits mostly inhibitors | 300,000 compounds, 1.2% hits | Lassa virus pseudotype entry inhibition, cell reporter; calls by dose curve; tested in HEK293 cells; further: potency means the concentration at half of the fitted maximal effect; on the % scale 0 is the no-effect control and ±100 the full control effect; nearly all actives have a fitted effect of over 50% in size
* marks the source's active call; other numbers are inactive results; ? = inconclusive; / = not tested or not shown; ! = not confirmed by another sample; [ ] = another dose, or the depositor's remark.

SMILES | Marburg entry inh | HCMV inh | FMDV inh | SARS PLpro yeast | HCV inhibitor | Lassa entry inh
NC(=O)C1(Nc2ccc(C(=O)O)cc2)CCCC1 | 22.9% | -9.8 | -22.5% | / | -10.6% | 15.0%
Cc1cccc(C(=O)N2CCN(c3ccccn3)CC2)c1 | -15.7% | -7.6 | -11.6% | ? | 22.9% | 24.1%
COc1ccccc1/C=N\NC(=O)c1c(C)nc2ccc(Cl)cn12 | / | 10.9 | 0.0% | -2.9% | 9.2% | /
CCn1c(=O)c2ccccc2n(Cc2ccc([N+](=O)[O-])cc2)c1=O | / | 12.0 | -28.3% | 3.7% | 9.2% | /
Cc1ccc(-c2csc(NC(=O)CN3CCOCC3)n2)cc1 | ? | ? | -11.7% | 2.6% | ? | ?
COCc1nn2cc(-c3ccc(C)cc3)nc2s1 | ? | -6.4 | -43.1% | / | / | -0.9%[46.1 µM]
CCn1c2ccc(C)cc2c2nnc(SCCN3CCOCC3)nc21 | ? | ? | ? | 2.3% | -4.5% | ?
N#Cc1ccc(-c2ccc(OCC(O)Cn3nnc4ccccc43)cc2)cc1 (stereo unspecified) | ? | -37.2 | 28.2µM* | -37.2% | ? | 1.3%
COc1cc(C(=O)OCc2cc(=O)n3nc(C(C)C)sc3n2)cc(OC)c1OC | / | 8.3 | -10.2% | / | / | -24.0%[46.1 µM]
Cc1ccc(CN2CC(C(=O)Nc3ccc(C)c(S(=O)(=O)N4CCCCC4)c3)CC2=O)cc1 (stereo unspecified) | ? | -66.1* | -10.8% | / | ? | ?
Cc1cccc(Nc2nc(NCc3ccco3)nc(N)c2[N+](=O)[O-])c1 | 5.62µM* | -14.8 | 4.4% | 0.4% | ? | ?
Cc1ccc(S(=O)(=O)NCC(=O)N(c2ccccc2)C(C(=O)NCc2ccccc2)c2ccco2)cc1 (stereo unspecified) | 20µM* | -85.5* | 0.0% | 4.9% | 3.4% | ?
COCCN1CCN(c2cc(-c3ccccc3)nc3cc(-c4cccc(F)c4)nn23)CC1 | ? | -18.5 | 14.1µM* | -3.9% | 10µM* | ?
Cc1cc(C)cc(N(C(=O)CNS(=O)(=O)c2ccccc2)C(C(=O)NCc2ccccc2)c2ccc(C)o2)c1 (stereo unspecified) | ? | 1.9 | -9.5% | 11.7% | 23.1% | 11.6µM*
Fc1cccc(CNc2ncnc3ccc(-c4ccc5c(c4)OCO5)cc23)c1 | / | -92.1* | ? | 3.2% | / | /
Cc1ccc(O)c(NC(=O)c2ccc(Br)c(S(=O)(=O)N3CCCCC3)c2)c1 | / | -73.2* | 0.0% | / | / | ?
CC(C)CNC(=O)CSc1nc(-c2cccs2)cc(C(F)(F)F)n1 | -26.2%[46.1 µM] | -68.4* | ? | -0.4% | -27.8% | ?
O=C(COc1ccc(C(=S)N2CCOCC2)cc1)Nc1ccccc1C(F)(F)F | 7.3%[46.1 µM] | -87.1* | -20.3% | 0.5% | ? | /
CCNS(=O)(=O)c1ccc(CCC(=O)NCc2ccccc2)cc1 | 0.2%[46.1 µM] | ? | -3.5% | 1.0% | 12.1% | -3.5%[46.1 µM]
CN(C)c1c(F)cc(C(=O)NCc2ccccc2)cc1F | / | 23.7 | 7.8% | -1.7% | 3.9% | /
CCOc1ccc(NC(=O)c2ccccn2)cc1 | 0.316µM* | ? | 3.16µM* | -52.5% | 1.9% | 0.282µM*
CCOc1ccc2nc(N3CCCC3C(=O)N3CCC(c4nc5ccccc5o4)CC3)nc(C)c2c1 (stereo unspecified) | / | / | -5.5% | / | / | /
CC(C)(C)c1ccc(OCCC(=O)Nc2cccc(S(=O)(=O)N3CCOCC3)c2)cc1 | ? | / | 25.1µM* | -5.9% | / | ?
O=C(N/N=C/c1cccc([N+](=O)[O-])c1)C1CC(=O)N(c2ccc(F)cc2)C1 (stereo unspecified) | ? | 28.9 | -16.4% | 2.0% | -38.3% | ?
CCn1c(SCC(=O)Nc2nc3ccccc3s2)nc2c(c1=O)SC(C)C2 (stereo unspecified) | ? | -39.7 | 31.6µM* | -7.9% | ? | -26.7%
SMILES | Marburg entry inh | HCMV inh | FMDV inh | SARS PLpro yeast | HCV inhibitor | Lassa entry inh
Cc1ccc(S(=O)(=O)n2cccc2/C=C/[N+](=O)[O-])cc1 | / | -97.7* | 15.8µM* | / | / | /
Cc1cccc2nc(CSc3ccccc3N)cn12 | -24.1% | 14.1 | -2.8% | / | -0.6% | ?
CN(C(=S)Oc1ccc(C(=O)Nc2ccccc2)cc1)c1ccccc1 | ? | -67.2* | -11.0% | 0.0% | ? | ?
O=C(COC(=O)CCN1C(=O)/C(=C\C=C\c2ccccc2)SC1=S)Nc1cc(F)ccc1F | ? | -62.0* | ? | -1.2% | 3.9% | ?
c1c2c(cc3sc(N4CCOCC4)nc13)OCCO2 | ? | ? | -86.2% | -12.8% | 6.0% | 5.17µM*
CC1CCCC(C)N1/N=C/c1ccc(Cl)cc1 (stereo unspecified) | -1.5% | 21.3 | 12.3% | 10.3% | 11.2µM* | 10.5%
CN(C)S(=O)(=O)c1cccc(NC(=O)Cc2ccc(Cl)cc2)c1 | -17.2% | ? | ? | -1.0% | 3.6% | 12.6µM*
Cc1ccc(C2=CC(=O)N(CCN)C2)cc1 | / | 32.3 | / | / | / | /
c1ccc2c(c1)nnn1c3ccccc3nc21 | -6.2% | / | / | -5.3% | / | /
CC(C)CN(CC(C)C)C(=O)c1cccc(S(=O)(=O)N2CCc3ccccc32)c1 | ? | -16.7 | -6.5% | 3.2% | ? | /
CSC1=C(C#N)[C@H](c2ccc(C)s2)CC(=O)N1 | -0.4% | / | / | / | / | /
Cc1cc2nc(N3CCC(NC(C)c4nc(-c5ccccn5)no4)CC3)nc(C)c2cc1C (stereo unspecified) | / | / | -3.7% | / | / | /
CC1CCN(S(=O)(=O)c2ccc3c(ccc(=O)n3CC(=O)NCc3ccccc3)c2)CC1 | / | 10.5 | -13.0% | / | / | 14.7%[46.1 µM]
Cc1ccn2cc(-c3cc4ccccc4oc3=O)nc2c1 | ? | -39.0 | -41.7% | -1.3% | -25.4% | 1.58µM*
Cc1cc(OCC(=O)Nc2ccc(C(=O)OC3CCCCC3)cc2)cc(C)c1Cl | / | -14.5 | -24.2% | / | / | ?
O=C(COc1ccc(Br)cc1Cl)NC1CCN(Cc2ccccc2)CC1 | -19.2%[46.1 µM] | 8.0 | -22.1% | -6.5% | 11.2µM* | ?
O=C(c1ccccc1)c1ccccc1N1C(=O)C=CC1=O | ? | -92.6* | ? | -6.5% | ? | ?
Cc1ccc(-n2nc(C(=O)N3CCCCC3C)c(=O)n(C)c2=O)cc1 (stereo unspecified) | / | 2.6 | -15.1% | / | / | 29.8%[46.1 µM]
CCN1CCN(Cc2ccc(NC(=O)c3cc(NC(=O)c4cnnc5ccccc45)cc(OC)c3)cc2C(F)(F)F)CC1 | / | -93.7* | -19.1% | -0.4% | ? | /
Cc1ccc(NC(=O)c2ccc(OC(F)F)cc2)cc1S(=O)(=O)N(C)C | ? | -95.1* | ? | 25.5% | 7.94µM* | -22.0%
Cc1cc(C)cc(NC(=O)C(=O)NC(C)c2ccccc2)c1 (stereo unspecified) | / | -26.1 | -2.7% | / | / | -0.9%[46.1 µM]
CCc1nc2ccc(C(=O)N3CCN(c4cc(C)ccc4C)CC3)cc2nc1CC | / | -33.4 | -25.1% | / | ? | 8.3%[46.1 µM]
Cc1ccc(O)c(/C=N/NC(=O)Cc2ccc(Cl)cc2)c1 | / | -99.4* | -5.3% | 3.5% | ? | /
